Unmarked numbers belong to inactive results.
Tested on: Caenorhabditis elegans L1 (N2)
Experiment: survival and reproduction score of C. elegans L1 (0: 0-10 living worms, 1: 11-20, 2: 21-50, 3: >50, 4: overgrown) (score 0-4); higher = more worms, less nematicidal, active = 1 or less; extreme values may be limits of the assay
Settings: 60 µM; 6 days; temperature: 20 °C
Description: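 DODA library (846 commercial 1,3,4- and 1,2,4-oxadiazole compounds plus commercial nematicide controls) screened at a single dose of 60 µM (0.6% DMSO) in 96-well plates, two biological replicates. Read-outs: C. elegans N2 L1 survival/reproduction score at day 6, 20 °C (0: 0-10 worms, 1: 11-20, 2: 21-50, 3: >50, 4: overgrown/starved). C. elegans daf-2 dauer, D. dipsaci and M. hapla J2 mobility at day 5, 20 °C, and P. penetrans mobility at day 5, 20 °C, each relative to DMSO controls. M. hapla egg hatching at day 12, 25 °C, relative to the mean of 8 DMSO wells on the same plate.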

**Q.** For `COc1ccc(Cl)cc1-c1noc(COc2ccccc2C)n1`, which “survival and reproduction score” value is on record?
**A.** 4

**Q.** Which “survival and reproduction score” value does the source give for `CCOc1ccc(-c2nc(-c3ccc(Cl)cc3)no2)cc1` here?
**A.** 3

**Q.** How did the “survival and reproduction score” value turn out when `Cc1ccc(-c2nc(-c3ccccc3)no2)cc1Cl` was run?
**A.** 3

**Q.** `C#CCOc1ccc(-c2nc(-c3ccccc3)no2)cc1` was tested. Which “survival and reproduction score” value did it give?
**A.** 0 (active)

**Q.** With `Cc1ccc(-c2nc(-c3ccccc3Cl)no2)cc1` as the compound, how does the “survival and reproduction score” value read?
**A.** 4

**Q.** With `Cc1ccc(OCc2nc(-c3ccc4c(c3)OCO4)no2)cc1C` as the compound, how does the “survival and reproduction score” value read?
**A.** 4

**Q.** How did the “survival and reproduction score” value turn out when `Cc1cc(Cl)ccc1OCc1nc(-c2cccnc2)no1` was run?
**A.** 4

**Q.** How did the “survival and reproduction score” value turn out when `O=C(CSc1nnc(-c2ccc(Cl)cc2Cl)o1)Nc1ccccn1` was run?
**A.** 4

**Q.** With `COc1ccc(Cl)cc1-c1nc(-c2ccc3c(c2)OCO3)no1` as the compound, how does the “survival and reproduction score” value read?
**A.** 4

**Q.** Which “survival and reproduction score” value does the source give for `Cc1cccc(-c2noc(COc3ccc(Br)cc3)n2)c1` here?
**A.** 4

**Q.** For `Ic1ccc(-c2nc(-c3cccnc3)no2)cc1`, which “survival and reproduction score” value is on record?
**A.** 0 (active)

**Q.** For `Brc1ccc(CSc2nnc(-c3ccco3)o2)cc1`, which “survival and reproduction score” value is on record?
**A.** 0 (active)

**Q.** Which “survival and reproduction score” value does the source give for `CCn1c(SCc2ccc(OC)cc2)nnc1-c1ccco1` here?
**A.** 4

**Q.** How did the “survival and reproduction score” value turn out when `C(=C\c1ccccc1)/CSc1nnc(-c2ccncc2)o1` was run?
**A.** 4

**Q.** Which “survival and reproduction score” value does the source give for `Cc1ccc(SC(C)c2nc(-c3ccncc3)no2)cc1` (stereo not given) here?
**A.** 4

**Q.** How did the “survival and reproduction score” value turn out when `Clc1cccc(-c2nc(-c3cccnc3)no2)c1` was run?
**A.** 2

**Q.** `c1ccc2cc(-c3nc(-c4ccncc4)no3)ccc2c1` was tested. Which “survival and reproduction score” value did it give?
**A.** 0 (active)

**Q.** With `CC(C)C(=O)Nc1ccccc1-c1nc(-c2ccncc2)no1` as the compound, how does the “survival and reproduction score” value read?
**A.** 4

**Q.** `Clc1ccc(SCc2nc(-c3ccccc3)no2)cc1` was tested. Which “survival and reproduction score” value did it give?
**A.** 0 (active)

**Q.** How did the “survival and reproduction score” value turn out when `O=C(CSc1nnc(-c2ccc(Br)cc2)o1)N1CCCCCC1` was run?
**A.** 4

**Q.** How did the “survival and reproduction score” value turn out when `Cc1ccc(-c2nnc(SCC(=O)NCc3ccccc3)o2)cc1` was run?
**A.** 4

**Q.** How did the “survival and reproduction score” value turn out when `Cc1cccc(-c2noc(-c3ccc(C)c(Cl)c3)n2)c1` was run?
**A.** 4

**Q.** `CCOc1cc(C#N)ccc1OCc1nc(-c2cccs2)no1` was tested. Which “survival and reproduction score” value did it give?
**A.** 4

**Q.** How did the “survival and reproduction score” value turn out when `Cc1ccc(-c2noc(-c3ccccc3OCC(N)=O)n2)cc1` was run?
**A.** 4

**Q.** How did the “survival and reproduction score” value turn out when `Cc1cccc(-c2noc(COc3ccc(Cl)cc3)n2)c1` was run?
**A.** 4

**Q.** `c1ccc(-c2nc(C3CCCCC3)no2)cc1` was tested. Which “survival and reproduction score” value did it give?
**A.** 0 (active)

**Q.** For `COc1cccc(-c2noc(-c3ccc(Cl)cc3)n2)c1`, which “survival and reproduction score” value is on record?
**A.** 3

**Q.** With `CCCCC(=O)Nc1ccccc1-c1nc(-c2ccncc2)no1` as the compound, how does the “survival and reproduction score” value read?
**A.** 4

**Q.** For `COc1ccccc1-c1nnc(SCc2ccc(F)cc2)o1`, which “survival and reproduction score” value is on record?
**A.** 4

**Q.** How did the “survival and reproduction score” value turn out when `COc1ccccc1NC(=O)c1ccccc1-c1nc(-c2ccc(Cl)cc2)no1` was run?
**A.** 4

**Q.** With `COc1ccc(CCC(=O)Nc2ccc(-c3noc(-c4ccccc4C)n3)cc2)cc1` as the compound, how does the “survival and reproduction score” value read?
**A.** 4

**Q.** How did the “survival and reproduction score” value turn out when `CCc1nnc(NC(=O)CSc2nnc(-c3ccc(Cl)cc3Cl)o2)s1` was run?
**A.** 4

**Q.** For `COc1ccc(C(=O)CSc2nnc(-c3cccc(Br)c3)o2)cc1`, which “survival and reproduction score” value is on record?
**A.** 4

**Q.** For `COc1cccc(-c2noc(-c3ccccc3C)n2)c1`, which “survival and reproduction score” value is on record?
**A.** 0.5 (active)

**Q.** For `CCn1c(C)cc(C(=O)CSc2nnc(-c3ccccc3)o2)c1C`, which “survival and reproduction score” value is on record?
**A.** 4

**Q.** For `N#Cc1ccccc1NC(=O)CSc1nnc(-c2ccccc2)o1`, which “survival and reproduction score” value is on record?
**A.** 4

**Q.** `CC(C)Oc1ccc(-c2nc(-c3ccncc3)no2)cc1` was tested. Which “survival and reproduction score” value did it give?
**A.** 0 (active)

**Q.** `COc1cccc(-c2noc(COc3ccc(C)c(C)c3)n2)c1` was tested. Which “survival and reproduction score” value did it give?
**A.** 4

**Q.** How did the “survival and reproduction score” value turn out when `O=C(CSc1nnc(-c2ccc(Cl)cc2)o1)Nc1ccccc1C(F)(F)F` was run?
**A.** 4

**Q.** `COc1nc(C)ccc1-c1noc(-c2ccccc2Br)n1` was tested. Which “survival and reproduction score” value did it give?
**A.** 4

— the supplement of paper PMC11219838
